Results as given in PubChem BioAssay.
Activity calls are given as the source filed them.

Key:
[1] = anti-His antibody binders, primary screen, artefact control for SMM control protein annotation, biochemical, small-molecule microarray, 635 nm fluorescence (AID 1128); details: anti-His Alexa647 antibody binding, higher = more signal;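 further: score merges feature fluorescence with signal-to-noise for each printed compound spot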
[2] = system: Human papillomavirus type 1a E7 protein (residues 1-88); assay: HPV1a E7 small-molecule binders, primary screen, biochemical, small-molecule microarray, residues 1-88, 635 nm (AID 1129); details: small-molecule microarray binding, fluorescence 635 nm; higher = more signal
[3] = molecular target: Focal adhesion kinase 1 (Homo sapiens) (UniProt Q05397); assay: small-molecule microarray binders of FAK, primary screen, biochemical, 635/667 nm fluorescence, BSA, DTT (AID 1130); details: PTK2 binding, 635 nm fluorescence, higher = more signal;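 further: composite of spot emission at 667 nm and signal to noise over triplicate slides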
[4] = system: Fibrinogen (Alexa647-labelled); assay: fibrinogen binders on compound microarrays, profiling panel, artefact control for SMM control-protein annotation, biochemical, small-molecule microarray, 635/667 nm fluorescence (AID 1131); details: fibrinogen-A647 binding fluorescence, higher = more signal;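 further: z-score merges 667 nm fluorescence with per-spot signal-to-noise over triplicate slides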
[5] = molecular target: Follistatin (Homo sapiens) (UniProt P19883); assay: follistatin binders on small-molecule microarrays, primary screen, biochemical, small-molecule microarray, 635/667 nm fluorescence (AID 1132); details: FST binding, 635 nm fluorescence, higher = more signal
[6] = molecular target: Fibroblast growth factor 2 (Homo sapiens) (UniProt P09038); assay: FGF2 binders on small-molecule microarrays, primary screen, biochemical, small-molecule microarray, 635/667 nm fluorescence (AID 1133); details: small-molecule microarray binding, FGF2, fluorescence 635/667; higher = more signal
[7] = mitochondrial membrane potential change in A549 cells, profiling panel, cell-based, JC-1 fluorescence, basal, 24 h, 100 nL (AID 1138); details: higher = more signal;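 further: A549 lung adenocarcinoma cells under basal conditions with no added stimulus; test concentration not given here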
Lefty1 = Lefty1 binders on small-molecule microarrays, primary screen, biochemical, small-molecule microarray, 635/667 nm fluorescence (AID 1139); details: small-molecule microarray binding, fluorescence 635/667; higher = more signal
[8] = system: wheat germ agglutinin (Triticum aestivum), Alexa647-labelled; assay: wheat germ agglutinin binders on compound microarrays, profiling panel, artefact control for SMM control-protein annotation, biochemical, small-molecule microarray, 635/667 nm fluorescence (AID 1140); details: WGA-A647 binding, 635 nm fluorescence, higher = more signal;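 further: score merges 667 nm feature emission with signal to noise over triplicate slides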
[9] = molecular target: Luciferin 4-monooxygenase (Photinus pyralis) (UniProt P08659); assay: firefly luciferase enzyme inhibitors, primary screen, biochemical, luminescence, purified enzyme, 2006 set (AID 1141); details: SteadyGlo luminescence, 30 min, higher = more signal, called active from +8 up or from −8 down;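 further: cell-free assay with purified firefly luciferase at 100 ng per well in PBS; test concentration not given here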
Chain of Luciferin 4-monooxygenase (Photinus pyralis) (P08659 whole entry, looked up): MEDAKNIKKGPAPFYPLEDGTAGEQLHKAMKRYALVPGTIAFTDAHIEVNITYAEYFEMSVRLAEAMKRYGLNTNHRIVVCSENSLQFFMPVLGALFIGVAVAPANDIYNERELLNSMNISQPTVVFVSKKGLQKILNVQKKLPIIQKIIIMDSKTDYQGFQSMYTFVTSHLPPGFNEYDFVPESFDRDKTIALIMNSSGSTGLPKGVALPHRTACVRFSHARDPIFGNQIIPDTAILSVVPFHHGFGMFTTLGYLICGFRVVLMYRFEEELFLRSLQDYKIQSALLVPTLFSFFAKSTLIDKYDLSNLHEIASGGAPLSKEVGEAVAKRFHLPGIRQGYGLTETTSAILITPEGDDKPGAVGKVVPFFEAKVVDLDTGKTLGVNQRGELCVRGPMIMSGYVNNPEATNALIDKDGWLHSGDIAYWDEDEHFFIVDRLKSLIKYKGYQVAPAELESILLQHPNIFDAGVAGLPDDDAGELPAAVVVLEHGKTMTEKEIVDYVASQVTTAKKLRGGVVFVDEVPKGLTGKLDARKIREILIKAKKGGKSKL

Chain of Focal adhesion kinase 1 (Homo sapiens) (Q05397 whole entry, looked up): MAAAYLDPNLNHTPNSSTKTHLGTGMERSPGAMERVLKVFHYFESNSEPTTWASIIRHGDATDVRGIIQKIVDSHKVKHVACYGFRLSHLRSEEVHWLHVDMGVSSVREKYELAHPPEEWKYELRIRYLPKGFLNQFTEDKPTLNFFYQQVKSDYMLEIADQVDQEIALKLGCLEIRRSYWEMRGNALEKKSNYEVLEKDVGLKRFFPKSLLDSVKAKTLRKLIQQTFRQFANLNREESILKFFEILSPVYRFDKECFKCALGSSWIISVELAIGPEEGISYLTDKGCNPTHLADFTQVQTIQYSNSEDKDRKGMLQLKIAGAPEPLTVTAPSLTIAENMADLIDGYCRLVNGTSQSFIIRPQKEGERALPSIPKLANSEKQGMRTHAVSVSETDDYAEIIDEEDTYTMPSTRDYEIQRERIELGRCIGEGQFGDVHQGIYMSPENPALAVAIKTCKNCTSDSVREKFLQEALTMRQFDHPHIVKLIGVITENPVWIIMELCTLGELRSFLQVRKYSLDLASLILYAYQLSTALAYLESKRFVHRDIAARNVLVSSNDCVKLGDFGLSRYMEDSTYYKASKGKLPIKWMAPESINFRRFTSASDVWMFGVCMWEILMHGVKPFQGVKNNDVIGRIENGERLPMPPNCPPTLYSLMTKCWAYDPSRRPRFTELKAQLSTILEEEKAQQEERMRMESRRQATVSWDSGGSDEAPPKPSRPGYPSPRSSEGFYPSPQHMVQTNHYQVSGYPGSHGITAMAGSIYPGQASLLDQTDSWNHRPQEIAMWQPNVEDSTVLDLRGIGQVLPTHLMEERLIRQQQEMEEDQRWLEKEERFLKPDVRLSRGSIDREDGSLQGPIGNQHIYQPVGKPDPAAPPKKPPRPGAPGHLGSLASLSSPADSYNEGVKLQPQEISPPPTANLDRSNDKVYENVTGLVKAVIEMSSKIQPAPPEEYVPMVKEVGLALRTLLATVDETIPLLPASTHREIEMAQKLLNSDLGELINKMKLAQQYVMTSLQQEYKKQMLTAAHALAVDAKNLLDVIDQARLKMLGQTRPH
Chain of Fibroblast growth factor 2 (Homo sapiens) (P09038 whole entry, looked up): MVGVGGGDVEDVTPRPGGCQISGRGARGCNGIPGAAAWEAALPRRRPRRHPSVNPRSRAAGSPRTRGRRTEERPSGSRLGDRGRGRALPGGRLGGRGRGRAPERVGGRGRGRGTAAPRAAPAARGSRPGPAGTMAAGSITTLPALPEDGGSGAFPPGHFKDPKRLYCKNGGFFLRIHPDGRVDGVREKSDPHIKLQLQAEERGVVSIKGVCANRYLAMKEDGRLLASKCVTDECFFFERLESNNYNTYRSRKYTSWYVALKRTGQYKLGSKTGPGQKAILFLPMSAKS
Chain of Follistatin (Homo sapiens) (P19883 whole entry, looked up): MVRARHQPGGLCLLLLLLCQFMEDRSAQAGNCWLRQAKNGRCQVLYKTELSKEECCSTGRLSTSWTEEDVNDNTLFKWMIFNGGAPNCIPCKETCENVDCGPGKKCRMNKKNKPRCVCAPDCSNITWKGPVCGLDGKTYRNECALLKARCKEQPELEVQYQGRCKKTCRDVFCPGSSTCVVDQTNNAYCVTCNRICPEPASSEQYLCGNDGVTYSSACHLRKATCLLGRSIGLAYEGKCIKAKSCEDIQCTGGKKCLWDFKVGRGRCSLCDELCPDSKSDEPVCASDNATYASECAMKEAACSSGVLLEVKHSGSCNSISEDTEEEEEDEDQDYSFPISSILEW

C=CCNC(=O)[C@H]1[C@@H]2C(=O)O[C@@H](c3ccccc3)[C@@H](c3ccccc3)N2[C@@H](c2ccc(OCCO)cc2)[C@]12C(=O)N(C(=O)OCCOC)c1ccc(C#Cc3ccc(OC)cc3)cc12
composite z-score [1]: 1.25 | composite z-score [2]: 1.15 | composite z-score [3]: 0.0069 | composite z-score [4]: 0.904 | composite z-score [5]: 1.22 | composite z-score [6]: 0.714 | z-score [7]: -1.59 | composite z-score (Lefty1): 0.544 | composite z-score [8]: 0.719 | z-score [9]: -1.51 (inactive)

[N-]=[N+]=NCc1ccccc1[C@H]1OC(c2ccc(OCCCO)cc2)=N[C@@]1(CCS(=O)(=O)c1ccccc1)C(=O)NCc1ccccc1
composite z-score [1]: 1.41 | composite z-score [2]: 1.2 | composite z-score [3]: 0.13 | composite z-score [4]: 0.941 | composite z-score [5]: 1.36 | composite z-score [6]: 0.623 | z-score [7]: 0.453 | composite z-score (Lefty1): 0.189 | composite z-score [8]: 0.703 | z-score [9]: -1.41 (inactive)

COc1ccc(C#Cc2ccc3c(c2)[C@]2(C(=O)N3)[C@H](c3ccc(OCCO)cc3)N3[C@H](c4ccccc4)[C@H](c4ccccc4)OC(=O)[C@H]3[C@@H]2C(=O)N2CCc3cc(OC)c(OC)cc3C2)cc1
composite z-score [1]: 0.78 | composite z-score [2]: 1.18 | composite z-score [3]: 0.946 | composite z-score [4]: 0.532 | composite z-score [5]: 1.44 | composite z-score [6]: 1.49 | z-score [7]: -1.14 | composite z-score (Lefty1): 1.17 | composite z-score [8]: 0.863 | z-score [9]: -0.922 (inactive)

COc1ccc(C#Cc2ccc3c(c2)[C@]2(C(=O)N3)[C@H](C(=O)N3CCCCCCC3)[C@H]3C(=O)O[C@H](c4ccccc4)[C@H](c4ccccc4)N3[C@@H]2c2ccc(O)cc2)cc1
composite z-score [1]: 1.21 | composite z-score [2]: 1.21 | composite z-score [3]: 0.127 | composite z-score [4]: 0.729 | composite z-score [5]: 1.31 | composite z-score [6]: 0.709 | z-score [7]: -0.316 | composite z-score (Lefty1): 0.942 | composite z-score [8]: 0.983 | z-score [9]: 0.103 (inactive)

C=C/C=C/[C@@H]1C(=C)CN([C@@H](Cc2ccccc2)C(=O)OC)[C@H]1[C@@H](O)Cc1ccccc1
composite z-score [1]: 0.507 | composite z-score [2]: 1.07 | composite z-score [3]: 0.507 | composite z-score [4]: 0.807 | composite z-score [5]: 0.818 | composite z-score [6]: 0.227 | z-score [7]: 0.718 | composite z-score (Lefty1): 0.446 | composite z-score [8]: 0.635 | z-score [9]: -0.053 (inactive)

COCCOC(=O)N1C(=O)[C@@]2(c3cc(C#Cc4ccc(OC)cc4)ccc31)[C@H](c1ccc(OCCO)cc1)N1[C@H](c3ccccc3)[C@H](c3ccccc3)OC(=O)[C@H]1[C@@H]2C(=O)Nc1nc2ccccc2s1
composite z-score [1]: 0.52 | composite z-score [2]: 1.16 | composite z-score [3]: 0.415 | composite z-score [4]: 0.707 | composite z-score [5]: 1.05 | composite z-score [6]: 0.464 | z-score [7]: -2.05 | composite z-score (Lefty1): 0.676 | composite z-score [8]: 0.609 | z-score [9]: -1.27 (inactive)

COCCOC(=O)N1C(=O)[C@@]2(c3cc(C#CC4=CCCCC4)ccc31)[C@H](c1ccc(O)cc1)N1[C@H](c3ccccc3)[C@H](c3ccccc3)OC(=O)[C@H]1[C@@H]2C(=O)NC[C@H](O)c1ccccc1
composite z-score [1]: 1.13 | composite z-score [2]: 1.22 | composite z-score [3]: 0.26 | composite z-score [4]: 0.813 | composite z-score [5]: 1.22 | composite z-score [6]: 0.685 | z-score [7]: -1.14 | composite z-score (Lefty1): 0.858 | composite z-score [8]: 0.781 | z-score [9]: -1.08 (inactive)
